PubChem BioAssay
Calls of active or inactive are those of the source.

What was measured:
[1] = small molecules captured by biotinylated probe aFSTL3 – biochemical, small-molecule microarray, fluorescence 635/667, stem cell growth factor project, primary screen (AID 1064); conditions: higher = more signal;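 note: measures binding of the biotinylated anti-FSTL3 antibody to printed compounds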
[2] = binders from COS7 lysate, DM2A8 probe, primary screen, torsin A project, cell lysate, small-molecule microarray, fluorescence 635/667 (AID 1065); conditions: higher = more signal, COS7 lysate expressing mutant human TOR1A
[3] = small molecules captured by biotinylated probe aFGF2 – biochemical, small-molecule microarray, fluorescence 635/667, stem cell growth factor project, primary screen (AID 1067); conditions: higher = more signal;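 note: measures binding of biotinylated aFGF2 protein to printed compounds on slides; z-score merges feature fluorescence and signal-to-noise across triplicate slides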
[4] = small molecules captured by biotinylated probe aFGF10 – biochemical, small-molecule microarray, fluorescence 635/667, stem cell growth factor project, primary screen (AID 1071); conditions: higher = more signal;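 note: score merges 667 nm spot intensity and signal to noise from triplicate slides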
[5] = target: Neurogenic locus notch homolog protein 2 (Homo sapiens) (UniProt Q04721); assay: small molecules binding Notch2 protein – biochemical, small-molecule microarray, 635 nm fluorescence, stem cell growth factors, primary screen (AID 1073); conditions: higher = more signal
Neurogenic locus notch homolog protein 2 (Homo sapiens), sequence (Q04721 whole entry, looked up, canonical isoform): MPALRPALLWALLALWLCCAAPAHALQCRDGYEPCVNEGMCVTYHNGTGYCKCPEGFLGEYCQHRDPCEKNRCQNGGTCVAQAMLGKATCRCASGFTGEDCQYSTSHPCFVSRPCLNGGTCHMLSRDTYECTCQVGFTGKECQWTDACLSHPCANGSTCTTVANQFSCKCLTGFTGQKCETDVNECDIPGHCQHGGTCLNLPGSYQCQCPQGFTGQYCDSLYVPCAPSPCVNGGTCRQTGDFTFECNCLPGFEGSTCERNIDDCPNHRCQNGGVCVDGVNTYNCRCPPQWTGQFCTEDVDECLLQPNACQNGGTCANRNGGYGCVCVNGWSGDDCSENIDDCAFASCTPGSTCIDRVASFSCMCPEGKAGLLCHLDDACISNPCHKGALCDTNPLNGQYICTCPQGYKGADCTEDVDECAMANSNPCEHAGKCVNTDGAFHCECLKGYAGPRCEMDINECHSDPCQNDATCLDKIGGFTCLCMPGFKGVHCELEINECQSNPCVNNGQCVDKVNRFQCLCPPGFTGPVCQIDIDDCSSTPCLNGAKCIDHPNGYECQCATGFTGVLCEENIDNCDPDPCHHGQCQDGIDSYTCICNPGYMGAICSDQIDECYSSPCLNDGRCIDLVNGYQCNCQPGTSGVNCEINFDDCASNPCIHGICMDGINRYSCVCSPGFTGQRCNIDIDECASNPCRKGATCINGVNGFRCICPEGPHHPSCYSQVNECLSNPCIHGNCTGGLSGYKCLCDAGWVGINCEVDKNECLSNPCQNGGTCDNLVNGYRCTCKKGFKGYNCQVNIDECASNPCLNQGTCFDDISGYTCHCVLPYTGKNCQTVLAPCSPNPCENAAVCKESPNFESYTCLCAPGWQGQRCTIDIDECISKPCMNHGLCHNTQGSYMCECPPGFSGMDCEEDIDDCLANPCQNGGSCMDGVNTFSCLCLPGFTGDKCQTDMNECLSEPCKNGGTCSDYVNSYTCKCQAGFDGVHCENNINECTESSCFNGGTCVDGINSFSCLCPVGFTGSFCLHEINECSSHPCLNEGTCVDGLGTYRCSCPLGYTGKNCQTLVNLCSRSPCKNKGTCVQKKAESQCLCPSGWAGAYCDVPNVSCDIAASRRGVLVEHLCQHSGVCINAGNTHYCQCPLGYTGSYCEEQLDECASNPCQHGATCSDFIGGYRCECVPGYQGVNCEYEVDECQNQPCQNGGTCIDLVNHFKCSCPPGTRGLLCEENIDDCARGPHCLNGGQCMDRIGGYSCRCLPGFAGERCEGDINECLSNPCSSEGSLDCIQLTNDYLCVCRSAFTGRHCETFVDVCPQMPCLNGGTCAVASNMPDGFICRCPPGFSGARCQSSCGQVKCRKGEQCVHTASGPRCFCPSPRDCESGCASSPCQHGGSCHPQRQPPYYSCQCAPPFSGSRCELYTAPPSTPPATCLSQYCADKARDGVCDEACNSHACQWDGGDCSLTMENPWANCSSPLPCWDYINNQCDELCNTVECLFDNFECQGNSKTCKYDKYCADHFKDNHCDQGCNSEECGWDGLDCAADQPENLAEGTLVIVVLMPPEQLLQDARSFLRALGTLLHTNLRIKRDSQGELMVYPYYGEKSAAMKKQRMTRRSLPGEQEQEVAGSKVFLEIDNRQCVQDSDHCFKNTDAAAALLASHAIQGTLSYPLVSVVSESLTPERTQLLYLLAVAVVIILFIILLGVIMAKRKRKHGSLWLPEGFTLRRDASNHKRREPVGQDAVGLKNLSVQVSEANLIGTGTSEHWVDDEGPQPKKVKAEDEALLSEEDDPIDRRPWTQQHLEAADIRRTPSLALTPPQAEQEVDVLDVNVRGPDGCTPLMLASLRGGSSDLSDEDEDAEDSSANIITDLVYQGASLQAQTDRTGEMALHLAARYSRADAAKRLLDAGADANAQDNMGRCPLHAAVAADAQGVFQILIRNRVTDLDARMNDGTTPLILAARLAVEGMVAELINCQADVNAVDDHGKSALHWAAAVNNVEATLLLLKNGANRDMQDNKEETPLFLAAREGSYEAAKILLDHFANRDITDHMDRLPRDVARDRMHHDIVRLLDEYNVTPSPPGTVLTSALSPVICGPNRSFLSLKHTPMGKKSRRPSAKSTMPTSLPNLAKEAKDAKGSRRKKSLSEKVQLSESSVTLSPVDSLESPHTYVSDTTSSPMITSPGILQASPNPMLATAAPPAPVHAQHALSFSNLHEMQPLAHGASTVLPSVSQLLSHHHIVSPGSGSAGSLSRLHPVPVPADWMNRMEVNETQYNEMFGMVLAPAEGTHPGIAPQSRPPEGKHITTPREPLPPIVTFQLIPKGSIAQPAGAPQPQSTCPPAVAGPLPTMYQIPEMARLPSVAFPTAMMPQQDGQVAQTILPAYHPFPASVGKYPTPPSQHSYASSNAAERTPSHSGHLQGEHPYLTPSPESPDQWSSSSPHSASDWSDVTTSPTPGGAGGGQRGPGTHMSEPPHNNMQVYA

[6] = target: Pro-neuregulin-1, membrane-bound isoform (Homo sapiens) (UniProt Q02297); assay: small molecules binding neuregulin-1 protein – biochemical, small-molecule microarray, fluorescence 635/667, psychiatric disease protein project, primary screen (AID 1075); conditions: NRG1 binding, 635 nm fluorescence, higher = more signal;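 note: score combines 667 nm spot fluorescence with signal to noise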
Pro-neuregulin-1, membrane-bound isoform (Homo sapiens), sequence (Q02297 whole entry, looked up, the tested form may be a part, canonical isoform): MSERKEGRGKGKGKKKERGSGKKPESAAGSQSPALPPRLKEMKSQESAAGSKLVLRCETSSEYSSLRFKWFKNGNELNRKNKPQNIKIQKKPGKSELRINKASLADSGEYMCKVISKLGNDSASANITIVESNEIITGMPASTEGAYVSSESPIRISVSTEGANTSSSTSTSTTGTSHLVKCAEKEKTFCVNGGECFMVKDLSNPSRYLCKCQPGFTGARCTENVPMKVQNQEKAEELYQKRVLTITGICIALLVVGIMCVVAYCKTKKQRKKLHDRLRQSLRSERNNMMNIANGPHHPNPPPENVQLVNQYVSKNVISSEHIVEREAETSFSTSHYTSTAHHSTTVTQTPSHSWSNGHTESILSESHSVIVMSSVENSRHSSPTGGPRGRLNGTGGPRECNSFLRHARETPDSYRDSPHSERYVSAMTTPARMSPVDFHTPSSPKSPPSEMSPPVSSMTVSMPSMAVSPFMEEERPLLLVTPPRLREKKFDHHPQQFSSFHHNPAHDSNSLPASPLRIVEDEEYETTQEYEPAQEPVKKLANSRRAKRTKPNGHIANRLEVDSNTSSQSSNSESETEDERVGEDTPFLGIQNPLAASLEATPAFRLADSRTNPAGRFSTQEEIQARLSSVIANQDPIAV

[7] = test system: Neuregulin-1 EGF-like domain; assay: small molecules binding NRG1 EGF domain – biochemical, small-molecule microarray, 635 nm fluorescence, primary screen (AID 1081); conditions: higher = more signal;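 note: binding of the protein to compounds printed on small-molecule microarray slides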
[8] = FRG1 expression reporter modulators in myotubes – cell-based, C2C12 myotubes, firefly/Renilla luciferase, luminescence, FRG1 inhibition for FSHD, primary screen (AID 1084); conditions: FRG1 promoter luciferase, higher = more signal, called active from +8 up or from −8 down
[9] = small molecules captured by biotinylated probe aFST – biochemical, small-molecule microarray, fluorescence 635/667, stem cell growth factor project, primary screen (AID 1086); conditions: higher = more signal;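 note: score merges 667 nm fluorescence with signal-to-noise of each printed compound spot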
[10] = binders of probe aHhip on microarray, primary screen, stem cell growth factor project, biochemical, small-molecule microarray, fluorescence 635/667 (AID 1087); conditions: higher = more signal;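 note: score merges spot fluorescence at 667nm with spot signal to noise ratio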
[11] = test system: PRMT1 (protein arginine N-methyltransferase 1); assay: small molecules binding arginine methyltransferase PRMT1 – biochemical, small-molecule microarray, 635 nm fluorescence, primary screen (AID 1088); conditions: higher = more signal;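 note: binding of Prmt1 protein to compounds spotted on small-molecule microarray slides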
[12] = growth effects on S. cerevisiae YJM789 – YJM789 clinical isolate, OD600, 24 h, basal, primary screen (AID 1089); conditions: higher = more signal, called active from +8 up or from −8 down;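 note: growth of clinical yeast isolate S. cerevisiae YJM 789 seeded 1000 cells per well; test concentration not given here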
[13] = S. pombe growth modifiers, basal conditions – strain 972, OD600, 24 h, no modulator, primary screen (AID 1090);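 note: basal condition with compound alone and no growth modifier present; test concentration not given here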; conditions: S. pombe 972 growth, higher = more signal, called active from +8 up or from −8 down
[14] = budding yeast growth modifiers under rapamycin – strain BY4716, OD600, 96 h, primary screen (AID 1091); note: test concentration not given here; conditions: S. cerevisiae BY4716 + rapamycin, higher = more signal, called active from +8 up or from −8 down
[15] = target: Torsin-1A-interacting protein 2 (Homo sapiens) (UniProt Q8NFQ8); assay: small molecules binding lysate-expressed LULL1 – cell lysate, human LULL1 lysate, 635/667 nm fluorescence, primary screen (AID 1092); conditions: small-molecule microarray, hLULL1 lysate binding, 635 nm fluorescence; higher = more signal;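 note: probe is lysate of COS7 cells overexpressing human LULL1; score merges per-feature 667 nm fluorescence with signal-to-noise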
Torsin-1A-interacting protein 2 (Homo sapiens), sequence (Q8NFQ8 whole entry, looked up): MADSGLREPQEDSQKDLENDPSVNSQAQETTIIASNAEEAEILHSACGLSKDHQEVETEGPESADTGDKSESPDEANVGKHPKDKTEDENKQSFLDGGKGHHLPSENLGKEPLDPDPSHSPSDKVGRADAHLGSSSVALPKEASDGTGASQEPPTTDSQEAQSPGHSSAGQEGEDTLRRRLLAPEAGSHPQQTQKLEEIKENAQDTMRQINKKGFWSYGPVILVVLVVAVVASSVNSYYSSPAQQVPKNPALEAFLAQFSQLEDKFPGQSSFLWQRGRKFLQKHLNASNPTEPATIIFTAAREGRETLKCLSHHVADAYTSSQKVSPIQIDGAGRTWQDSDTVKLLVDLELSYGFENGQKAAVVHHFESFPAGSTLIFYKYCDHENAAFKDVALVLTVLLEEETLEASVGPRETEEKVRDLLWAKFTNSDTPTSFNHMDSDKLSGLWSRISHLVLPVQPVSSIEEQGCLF

[16] = optical density change of DRC41 E. coli – strain DRC41, OD650, 24 h, E. coli filamentation project, primary screen (AID 1093);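 note: MC1000 strain lacking acrAB efflux and sulA so SOS filamentation is blocked; test concentration not given here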; conditions: E. coli DRC41 growth, higher = more signal, called active from +8 up or from −8 down
[17] = probe aLefty2 binding to arrayed compounds – biochemical, biotinylated probe, 635/667 nm fluorescence, primary screen (AID 1094); conditions: small-molecule microarray, higher = more signal;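 note: score merges spot fluorescence near 667 nm with spot signal-to-noise ratio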
[18] = test system: Noggin (protein binding on small-molecule microarray); assay: small molecules binding Noggin protein – biochemical, 635/667 nm fluorescence, primary screen (AID 1095); conditions: 635 nm fluorescence, higher = more signal;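 note: score merges 667 nm feature fluorescence with signal to noise over triplicate slides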
[19] = target: Neurogenic locus notch homolog protein 3 (Homo sapiens) (UniProt Q9UM47); assay: small molecules binding NOTCH3 protein – biochemical, 635/667 nm fluorescence, primary screen (AID 1096); conditions: small-molecule microarray, 635 nm fluorescence, higher = more signal
[20] = probe aEGFR binding to arrayed compounds – biochemical, biotinylated probe, 635/667 nm fluorescence, primary screen (AID 1097); conditions: small-molecule microarray, higher = more signal;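 note: probe is a biotinylated anti-EGFR antibody binding compounds printed on slides; score combines fluorescence near 667 nm and signal to noise of each spot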

Row | Structure (SMILES) | composite z-score [1] | composite z-score [2] | composite z-score [3] | composite z-score [4] | composite z-score [5] | composite z-score [6] | composite z-score [7] | z-score [8] | composite z-score [9] | composite z-score [10] | composite z-score [11] | z-score [12] | z-score [13] | z-score [14] | composite z-score [15] | z-score [16] | composite z-score [17] | composite z-score [18] | composite z-score [19] | composite z-score [20]
1 | CN(C)CCCCNC(=O)[C@@H]1C[C@@H]2C(=O)N[C@@H](CCCCN)C(=O)N2[C@@H]1c1cccc(OCCO)c1 | 1.24 | -0.719 | -0.138 | -0.347 | -0.573 | 2.07 | 1.3 | 3.31 (inactive) | 0.145 | 0.424 | 1.02 | -0.0533 (inactive) | 0.286 (inactive) | -0.363 (inactive) | 3.58 | -0.285 (inactive) | 0.197 | -0.989 | 0.37 | -0.223
2 | CC(C)OC(=O)C1=CCC(c2cccc(Cl)c2)O1 (stereo not given) | -0.206 | -0.125 | -0.0717 | -0.348 | -1.12 | 0.754 | 1.06 | -0.716 (inactive) | -0.332 | -0.409 | 0.559 | -3.2 (inactive) | -5.63 (inactive) | -1.11 (inactive) | 3.3 | 1.09 (inactive) | -0.245 | -0.523 | -0.129 | -0.306
3 | COC(=O)c1nc2oc1CC[C@@H](CO)NC(=O)N(C)Cc1cn(nn1)C[C@H](Cc1ccccc1)NC2=O | 0.0478 | -0.871 | -0.0982 | 0.0055 | 0.242 | 1.01 | 1.09 | -0.605 (inactive) | -0.324 | -0.226 | 0.594 | 0.654 (inactive) | -3.35 (inactive) | -0.858 (inactive) | 2.59 | 2.05 (inactive) | -0.139 | 1.04 | 0.175 | -0.181
4 | CCOC(=O)C[C@H]1[C@H](OC(=O)c2ccccc2-c2ccccc2)[C@@H](NC(=O)c2ccc(-c3ccccc3)cc2)c2cc(OCCCO)ccc2N1C(=O)c1ccccc1 | -0.491 | 0.167 | -0.0428 | 0.69 | 0.56 | 0.106 | 0.787 | -0.172 (inactive) | 0.342 | 0.177 | 0.997 | 0.742 (inactive) | 0.5 (inactive) | 1.7 (inactive) | 1.99 | 1.04 (inactive) | -0.0888 | 0.603 | 0.695 | 0.104
5 | O=C1O[C@H](c2ccccc2)[C@H](c2ccccc2)N2[C@H]1[C@@H](C(=O)NC[C@H](O)c1ccccc1)[C@]1(C(=O)Nc3ccc(C#CC4(O)CCCCCC4)cc31)[C@H]2c1ccccc1OCCO | -0.267 | 0.444 | -0.136 | 0.566 | 0.967 | 0.911 | 1.12 | -0.369 (inactive) | 0.0026 | -0.0645 | 1.54 | 2.05 (inactive) | 1.27 (inactive) | 5.14 (inactive) | 2.84 | 0.0483 (inactive) | -0.119 | 1.08 | 0.644 | -0.182
6 | CN1C(=O)C2C(C1=O)C1C=C(c3ccc(CO)cc3)C2C(C2CC2)N1Cc1cc2c(cc1Br)OCO2 (stereo not given) | -0.0526 | 1.44 | -0.0171 | 0.561 | 1.61 | 1.46 | 1.24 | -4.12 (inactive) | 0.917 | -0.127 | 1.53 | -3.93 (inactive) | -6.09 (inactive) | 0.385 (inactive) | 3.49 | -0.911 (inactive) | 0.313 | 0.268 | 1.09 | 0.035
7 | O=C1C[C@@](C(=O)O)(c2ccc([N+](=O)[O-])cc2)[C@@H](c2ccc(CO)cc2I)N1C1CCCCC1 | 0.0508 | 0.0298 | -0.0256 | 0.798 | 1.11 | 1.39 | 0.94 | -1.26 (inactive) | 0.797 | 0.12 | 0.222 | -1.09 (inactive) | -6.54 (inactive) | 0.173 (inactive) | 2.54 | 2.15 (inactive) | 0.0539 | 0.373 | 1.06 | -0.0828
8 | O=C1C2C=CC(C(O)c3cccc4ccccc34)N(n3cnnc3)C2C(=O)N1Cc1ccccc1 (stereo not given) | 1.45 | 0.0748 | 0.737 | 0.774 | 0.309 | 0.704 | 0.821 | -0.259 (inactive) | 1.8 | 0.506 | -0.117 | -26.6 (active) | -16.1 (active) | -0.0039 (inactive) | 0.846 | -1.18 (inactive) | 0.93 | 0.56 | 0.467 | 0.804
9 | Cc1ccc(S[C@]2(C(=O)NCc3ccccc3)CC(=O)N(Cc3cc(C(F)(F)F)cc(C(F)(F)F)c3)[C@@H]2c2ccc(CO)cc2)cc1 | -0.989 | -0.779 | -0.172 | -0.596 | -0.885 | 0.57 | 0.246 | -0.588 (inactive) | -0.0847 | -0.362 | 1.34 | 1.04 (inactive) | -0.27 (inactive) | 0.521 (inactive) | 1.94 | -0.764 (inactive) | -0.225 | 0.0043 | -0.132 | -0.325
10 | [N-]=[N+]=NCc1ccccc1C[C@]1(C(=O)NCCN2CCOCC2)N=C(c2ccc(OCCCO)cc2)O[C@H]1c1ccccc1CN=[N+]=[N-] | -0.199 | -0.671 | 0.0011 | 1.12 | 1.03 | 1.11 | 1.2 | -0.0883 (inactive) | 1.26 | 0.0139 | 1.53 | -2.57 (inactive) | -0.847 (inactive) | -0.802 (inactive) | -3.05 | 1.2 (inactive) | 0.111 | 1.16 | 1.08 | 0.0278
